From PubChem
IMPase Li cell – qHTS Assay for Identifying the Cell-Membrane Permeable IMPase Inhibitors: Potentiation with Lithium; CHO-M1 cells, IP1 TR-FRET (IP-One), carbachol + lithium; Potency, µM (doses to about 59.4 µM), usual class: inhibitors; actives 0.35% (n = 210,000);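 note: IP1 builds up when IMPase is blocked and the TR-FRET signal falls; nearly all actives have a fitted effect of over 50% in size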
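CHO cells stably expressing M1 receptor (2000/well, cultured 16–30 h) treated 30 min at 37C with compound plus low lithium. Cytosolic IP1 by TR-FRET (665/620 ratio and 620 channel) after 10 min lysis; AC50 by Hill fit.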
HPGD inh – qHTS Assay for Inhibitors of HPGD (15-Hydroxyprostaglandin Dehydrogenase). 15-hydroxyprostaglandin dehydrogenase [NAD(+)] (Homo sapiens), P15428. actives 4.3% (n = 150,000). purified HPGD, NADH fluorescence kinetic, PGE2 substrate. AID 894, 2007. Potency, µM, most hits filed as inhibitors; active = well fitted inhibition curve with a large enough effect, not every such curve was filed as active; inconclusive = small, poorly fitted or top-dose-only effect, or another doubt; inactive = no such curve, though single readings can be large or run the other way
Target sequence (P15428 whole entry, looked up): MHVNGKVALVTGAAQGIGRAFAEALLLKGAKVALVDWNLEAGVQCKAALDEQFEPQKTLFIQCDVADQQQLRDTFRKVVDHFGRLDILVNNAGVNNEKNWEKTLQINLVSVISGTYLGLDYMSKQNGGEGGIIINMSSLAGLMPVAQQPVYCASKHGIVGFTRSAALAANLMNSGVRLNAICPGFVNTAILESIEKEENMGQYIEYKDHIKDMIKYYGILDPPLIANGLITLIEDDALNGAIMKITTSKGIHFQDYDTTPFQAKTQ
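NADH formation kinetics: reaction with 30 uM PGE2 and 1 mM NAD+ (final), 20 nM enzyme, Tris-HCl pH 8 with Tween 20, after 15 min compound preincubation at room temperature. Fluorescence change, last versus first of five reads.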
PNC assembly inh – High Content Assay for Compounds that inhibit the Assembly of the Perinucleolar Compartment | PC3M PTB-GFP, PNC prevalence imaging, 16 h; hits give low values | activity change (PNC), negative = inhibition, % at 10 µM | actives 3.1% (n = 140,000) | AID 2417, 2010;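 active = readout at or below -70, meaning at least 70% loss of cells showing the perinucleolar compartment, a nuclear body marking cancer cells; inconclusive = readout between -30 and a set limit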
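Compounds are pinned in duplicate onto adhered PC3M cells stably expressing GFP-tagged PTB and incubated 16 h at 37 C. Cells are then fixed, nuclei stained with Hoechst, and PNC-positive cells counted.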
IMPase cell inh – qHTS Assay for Identifying the Cell-Membrane Permeable IMPase Inhibitors. CHO-M1 cells, IP1 accumulation, HTRF TR-FRET ratio. inhibition (IP1 accumulation), % at 46.1 µM. 120,000 tested, under 10 active. AID 901, 2007; active = well fitted curve in the direction sought with a large enough effect in the signal ratio, not every such curve was filed as active; inconclusive = small, poorly fitted or top-dose-only effect, or a change in a side signal; inactive = no such curve, though single readings can be large or run the other way; the % refers to the signal ratio;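 note: cells stimulated with carbachol in lithium chloride buffer; higher means more IMPase inhibition seen as more IP1 and lower FRET ratio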
Target sequence (P97697 whole entry, looked up): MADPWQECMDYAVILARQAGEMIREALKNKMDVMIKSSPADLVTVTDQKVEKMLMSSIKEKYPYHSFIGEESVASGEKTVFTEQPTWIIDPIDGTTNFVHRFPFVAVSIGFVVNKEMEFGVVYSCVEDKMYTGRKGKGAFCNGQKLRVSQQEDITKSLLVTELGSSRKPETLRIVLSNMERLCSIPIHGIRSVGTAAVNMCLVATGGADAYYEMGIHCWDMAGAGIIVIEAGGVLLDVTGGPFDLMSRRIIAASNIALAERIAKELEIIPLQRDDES
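CHO-M1, 2000 cells/well, cultured 16–30 h; cpd up to 46 uM; carbachol (50 uM solution, stimulation buffer w/ 50 mM LiCl, pH 7.4), 30 min 37C; IP-One TR-FRET, 10 min RT; Ex 320/Em 665, 620; Hill-fit AC50.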
ALOX15B inhib – qHTS Assay for Inhibitors of 15-hLO-2 (15-human lipoxygenase 2). Polyunsaturated fatty acid lipoxygenase ALOX15B (Homo sapiens), O15296. purified 15hLO-2, xylenol orange hydroperoxide absorbance. Potency, µM (highest dose often 57.1 µM), usual class: inhibitors. actives 0.56% (n = 110,000). AID 881, 2007; note: nearly all actives have a fitted effect of over 60% in size
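Enzyme 50 nM, AA 45 uM, 25 mM Hepes pH 7.5 + 0.01% Triton X-100; cpd preinc 15 min RT, rxn 90 min RT; stop/detect with 200 uM XO + 300 uM Fe(II) in 50 mM H2SO4, 30 min; A573/A405.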
12-hLO inh – qHTS Assay for Inhibitors of 12-hLO (12-human lipoxygenase). Polyunsaturated fatty acid lipoxygenase ALOX12 (Homo sapiens), P18054. purified 12-hLO, xylenol orange hydroperoxide absorbance. Potency, µM (series often up to 57.1 µM), usual class: inhibitors. actives 0.12% (n = 150,000); note: nearly all actives have a fitted effect of over 55% in size
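Purified human 12hLO (150 nM final) was preincubated with compounds for 15 min at room temperature in 25 mM Hepes pH 7.0, 0.01% Triton X-100, then reacted with 40 uM arachidonic acid for 30 min. Hydroperoxide was detected with ferrous iron/xylenol orange.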
Large screens that a line does not name were inactive. Shown are actives, neighbours in structure and some others; about 5.4% of the full set was active somewhere. Unless noted, calls come from the whole dose curve; as a rule, active = well fitted curve in the direction sought with a large enough effect; inconclusive = small, poorly fitted or top-dose-only effect, or another doubt; inactive = no such curve, though single readings can be large; an effect the other way counts as inactive or inconclusive.

CCNc1ncc2nc(-c3ccc(Cl)cc3)c(=O)n(Cc3ccc(F)cc3)c2n1	IMPase Li cell 2µM (no result: HPGD inh, PNC assembly inh, IMPase cell inh, 12-hLO inh)
Cc1nc(NC(C)(C)CO)c([N+](=O)[O-])cc1[N+](=O)[O-]	PNC assembly inh -119 (no result: IMPase cell inh, ALOX15B inhib)
O=C1CN(C(=O)CSc2nc(-c3ccc(Cl)cc3)cs2)c2ccccc2N1	HPGD inh 13µM, PNC assembly inh -113 (no result: IMPase cell inh, ALOX15B inhib)
CCC(=O)N(CC)C1=C(O)c2ccccc2C(=O)C1=O	HPGD inh 13µM, PNC assembly inh inconclusive, ALOX15B inhib inconclusive
CCCc1c(OCCCOc2ccc(OCC(=O)O)cc2)ccc(CC=O)c1O	none (no result: PNC assembly inh)
COc1cc(OC)c(Nc2cc(C)nc3nc(C)nn23)cc1Cl	none
Cc1ccc(NC(=O)/C=C/c2ccco2)nc1	PNC assembly inh -100 (no result: ALOX15B inhib)
CC1CCN(C(=O)c2ccc3c(c2)OCCO3)CC1	HPGD inh 0.4µM, PNC assembly inh inconclusive
O=C(Nc1ccc2c(c1)OCO2)c1ccc(S(=O)(=O)NCC2CCCO2)cc1 (stereo not given)	none
O=C(NNS(=O)(=O)c1ccccc1)c1cc2cc3ccccc3nc2s1	HPGD inh inconclusive, PNC assembly inh -106 (no result: ALOX15B inhib)
Cc1c(Cl)c(C(=O)NC2CCCC2)nn1C	HPGD inh 35.5µM (no result: ALOX15B inhib)
COc1cc(/C=N/NC(=O)CCN2CCN(c3ccccc3)CC2)cc(OC)c1OC	PNC assembly inh -86 (no result: IMPase cell inh, ALOX15B inhib)
Cc1ccc2c(c1)Sc1ccccc1CC2=O	HPGD inh 25µM
O=C(CSC1=NCCN1)Nc1ccccc1	none (no result: PNC assembly inh, IMPase cell inh)
COc1cc(OC)c(Nc2nc3ccccc3nc2-n2nc(C)cc2C)cc1Cl	none (no result: IMPase Li cell, HPGD inh, PNC assembly inh, ALOX15B inhib, 12-hLO inh)
CC1CCc2c(sc3nnn(CC(=O)Nc4ccccc4Cl)c(=O)c23)C1 (stereo not given)	none (no result: IMPase Li cell, HPGD inh, PNC assembly inh, ALOX15B inhib, 12-hLO inh)
O=C(Nc1ccc(C(=O)N2CCOCC2)cc1)Nc1cccc(Cl)c1	HPGD inh 28.2µM (no result: IMPase cell inh, ALOX15B inhib)
OC[C@@H]1NC[C@@H](O)[C@H]1O	none (no result: IMPase Li cell, HPGD inh, PNC assembly inh)
COc1ccc(COc2ccsc2C(=O)Nc2ccc(Cl)cc2)cc1	PNC assembly inh -86.0
Cc1ccc(C(=O)C2=C(O)C(=O)N(CCCn3ccnc3)C2c2ccc(OC(C)C)cc2)o1 (stereo not given)	IMPase Li cell 14.1µM, PNC assembly inh inconclusive, IMPase cell inh inconclusive
O=C(Nc1ccc2c(c1)CCC2)c1ccc(Br)o1	PNC assembly inh inconclusive
O=C(NCC1CCCO1)c1ccc(COc2ccccc2Br)cc1 (stereo not given)	HPGD inh 3.98µM (no result: IMPase cell inh, ALOX15B inhib)
C1CCCNCC1	none (no result: PNC assembly inh, IMPase cell inh)
Cc1ccsc1C(=O)N1CC(=O)Nc2ccccc21	PNC assembly inh inconclusive
O=C(Oc1cncc(Cl)c1)c1ccco1	PNC assembly inh -80.6, IMPase cell inh inconclusive (no result: ALOX15B inhib)
Cc1cc(C)cc(NC(=S)NCCc2ccc(S(N)(=O)=O)cc2)c1	none (no result: IMPase cell inh, ALOX15B inhib)
CCOC(=O)c1ccc(NC(=O)/C(C#N)=C/c2ccc(OC)cc2)cc1	none (no result: IMPase Li cell, HPGD inh, PNC assembly inh, ALOX15B inhib, 12-hLO inh)
CCCOc1ccc(N2C(=O)CC(N(O)c3ccccc3)C2=O)cc1 (stereo not given)	PNC assembly inh -89, ALOX15B inhib inconclusive
